# Assay results: the supplement of paper PMC10849652
# Targets with a hit are over-represented here; the source holds about 8,800 in all. About 0.5% of all pairs of compound and target were hits. A number with no mark means an inactive call.
# Experiments:
# Test in all cases: log2 fold change, soluble protein after heating vs DMSO (PISA); higher = thermal stabilisation; K562 lysate, 10 uM; active = over 0.2 and 3.5 SD of the protein, either way, in both replicates (recomputed)
# erlotinib = compound: C#Cc1cccc(Nc2ncnc3cc(OCCOC)c(OCCOC)cc23)c1 [erlotinib]
# In short: (§1)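 K562 pellets were dounce-homogenised in PBS pH 7.4 with 1 mM MgCl2, and the crude extract at 1 mg/mL protein was treated with 10 μM compound for 30 min. Aliquots were heated for 3 min across 48°C-58°C, pooled, and brought to 0.5% NP-40 at 4°C; soluble protein was the supernatant after 21,000xg for 90 min. Soluble protein was quantified by TMTpro 16plex LC-MS/MS with channel sums equalised, and reported as log2 fold change in thermal stability against DMSO controls, with values from duplicates.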
# [1] = compound: C/C(=N\NC(=O)C1=CC(=CC=C1)S(=O)(=O)N2CCOCC2)/C3=C(C=CC(=C3)Cl)O
# In short: as §1
# [2] = compound: C1=CC(=CC=C1C2=NC3=C(N2)C=C(C=C3)C(=O)N)OC4=CC=C(C=C4)Cl
# In short: as §1
# [3] = compound: C1=CC2=C(C=CC(=C2)/C=C\3/C(=O)NC(=NCC4=CC=CS4)S3)N=C1
# In short: as §1
# [4] = compound: C1=CC2=NC=CN=C2C=C1/C=C/3\C(=O)NC(=O)S3
# In short: as §1
# [5] = compound: C1=CC=C(C=C1)C2=NC(=C(N2)C3=CC=NC=C3)C4=CC(=C(C=C4)Cl)O
# In short: as §1
# [6] = compound: C1=CC=C2C(=C1)C3=NNC4=CC=CC(=C43)C2=O
# In short: as §1
# [7] = compound: C1CCN(C1)C(=O)NC2=CC=CC(=C2)NC3=NC=C(C(=N3)NCCC4=CN=CN4)Br
# In short: as §1
# [8] = compound: C1CN(CCC1(CC2=CC=C(C=C2)Cl)N)C3=NC=NC4=C3C=CN4
# In short: as §1
# IRAK-1-4 Inhibitor I = compound: C1COCCN1CCN2C3=CC=CC=C3N=C2NC(=O)C4=CC(=CC=C4)[N+](=O)[O-] [IRAK-1-4 Inhibitor I]
# In short: as §1
# Chain of UniProt O00408 (O00408 whole entry, looked up): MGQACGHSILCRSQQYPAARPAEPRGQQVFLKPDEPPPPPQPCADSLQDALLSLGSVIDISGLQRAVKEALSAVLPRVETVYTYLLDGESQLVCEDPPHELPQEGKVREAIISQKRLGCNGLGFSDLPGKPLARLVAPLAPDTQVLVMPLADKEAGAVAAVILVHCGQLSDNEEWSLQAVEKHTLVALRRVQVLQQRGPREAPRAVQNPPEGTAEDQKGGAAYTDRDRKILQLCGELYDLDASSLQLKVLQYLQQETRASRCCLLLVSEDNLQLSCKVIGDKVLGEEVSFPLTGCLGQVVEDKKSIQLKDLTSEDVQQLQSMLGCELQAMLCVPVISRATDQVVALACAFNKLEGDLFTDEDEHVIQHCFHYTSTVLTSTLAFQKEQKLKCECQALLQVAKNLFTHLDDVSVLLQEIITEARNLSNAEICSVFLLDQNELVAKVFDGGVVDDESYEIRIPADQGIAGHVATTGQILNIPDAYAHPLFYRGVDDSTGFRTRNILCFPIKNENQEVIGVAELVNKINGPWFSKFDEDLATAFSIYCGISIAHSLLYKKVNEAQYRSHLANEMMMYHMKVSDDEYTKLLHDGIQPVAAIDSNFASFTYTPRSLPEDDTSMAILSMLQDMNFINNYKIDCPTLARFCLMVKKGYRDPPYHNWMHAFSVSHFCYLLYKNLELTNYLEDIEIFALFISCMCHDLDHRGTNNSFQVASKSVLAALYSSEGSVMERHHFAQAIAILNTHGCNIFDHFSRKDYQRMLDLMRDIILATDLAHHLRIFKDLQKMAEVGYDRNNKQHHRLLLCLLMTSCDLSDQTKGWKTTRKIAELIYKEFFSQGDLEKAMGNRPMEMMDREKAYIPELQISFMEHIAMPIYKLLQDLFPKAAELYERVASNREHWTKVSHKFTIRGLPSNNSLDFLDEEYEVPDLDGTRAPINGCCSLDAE
# Chain of UniProt Q8NEB9 (Q8NEB9 whole entry, looked up): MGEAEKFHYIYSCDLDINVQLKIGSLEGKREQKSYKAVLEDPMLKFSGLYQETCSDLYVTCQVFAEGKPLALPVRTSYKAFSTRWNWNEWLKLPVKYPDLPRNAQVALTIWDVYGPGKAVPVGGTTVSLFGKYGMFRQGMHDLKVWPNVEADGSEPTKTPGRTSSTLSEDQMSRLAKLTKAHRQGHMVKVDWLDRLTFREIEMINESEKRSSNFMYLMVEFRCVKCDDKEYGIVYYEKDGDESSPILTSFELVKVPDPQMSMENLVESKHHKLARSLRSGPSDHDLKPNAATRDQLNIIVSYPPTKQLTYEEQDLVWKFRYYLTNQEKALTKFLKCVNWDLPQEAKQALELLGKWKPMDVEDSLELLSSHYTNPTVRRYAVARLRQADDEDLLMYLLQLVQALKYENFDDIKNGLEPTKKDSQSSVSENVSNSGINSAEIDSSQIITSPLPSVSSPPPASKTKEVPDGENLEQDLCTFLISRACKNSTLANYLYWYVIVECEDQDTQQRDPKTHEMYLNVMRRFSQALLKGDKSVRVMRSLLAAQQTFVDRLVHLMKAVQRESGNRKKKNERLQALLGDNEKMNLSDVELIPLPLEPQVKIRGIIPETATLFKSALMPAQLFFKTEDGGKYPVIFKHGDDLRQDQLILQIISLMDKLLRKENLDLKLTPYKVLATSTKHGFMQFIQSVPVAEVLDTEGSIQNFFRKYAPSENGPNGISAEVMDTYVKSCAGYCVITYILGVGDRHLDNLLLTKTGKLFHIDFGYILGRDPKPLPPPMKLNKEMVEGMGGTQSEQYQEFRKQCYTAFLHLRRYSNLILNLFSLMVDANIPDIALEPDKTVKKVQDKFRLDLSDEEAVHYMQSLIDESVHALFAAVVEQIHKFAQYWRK
# Chain of UniProt Q99541 (Q99541 whole entry, looked up): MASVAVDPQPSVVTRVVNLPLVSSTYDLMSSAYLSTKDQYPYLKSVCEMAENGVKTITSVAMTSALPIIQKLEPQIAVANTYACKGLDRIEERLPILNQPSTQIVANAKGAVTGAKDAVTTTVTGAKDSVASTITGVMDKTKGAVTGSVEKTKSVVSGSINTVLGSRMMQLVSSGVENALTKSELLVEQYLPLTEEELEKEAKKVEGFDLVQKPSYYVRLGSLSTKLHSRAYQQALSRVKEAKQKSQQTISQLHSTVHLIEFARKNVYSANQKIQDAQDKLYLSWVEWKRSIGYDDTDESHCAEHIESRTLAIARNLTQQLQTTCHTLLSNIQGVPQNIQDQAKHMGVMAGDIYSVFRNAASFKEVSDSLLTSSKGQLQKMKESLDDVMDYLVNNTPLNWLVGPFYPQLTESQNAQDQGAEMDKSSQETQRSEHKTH
# Chain of UniProt P48634 (P48634 whole entry, looked up): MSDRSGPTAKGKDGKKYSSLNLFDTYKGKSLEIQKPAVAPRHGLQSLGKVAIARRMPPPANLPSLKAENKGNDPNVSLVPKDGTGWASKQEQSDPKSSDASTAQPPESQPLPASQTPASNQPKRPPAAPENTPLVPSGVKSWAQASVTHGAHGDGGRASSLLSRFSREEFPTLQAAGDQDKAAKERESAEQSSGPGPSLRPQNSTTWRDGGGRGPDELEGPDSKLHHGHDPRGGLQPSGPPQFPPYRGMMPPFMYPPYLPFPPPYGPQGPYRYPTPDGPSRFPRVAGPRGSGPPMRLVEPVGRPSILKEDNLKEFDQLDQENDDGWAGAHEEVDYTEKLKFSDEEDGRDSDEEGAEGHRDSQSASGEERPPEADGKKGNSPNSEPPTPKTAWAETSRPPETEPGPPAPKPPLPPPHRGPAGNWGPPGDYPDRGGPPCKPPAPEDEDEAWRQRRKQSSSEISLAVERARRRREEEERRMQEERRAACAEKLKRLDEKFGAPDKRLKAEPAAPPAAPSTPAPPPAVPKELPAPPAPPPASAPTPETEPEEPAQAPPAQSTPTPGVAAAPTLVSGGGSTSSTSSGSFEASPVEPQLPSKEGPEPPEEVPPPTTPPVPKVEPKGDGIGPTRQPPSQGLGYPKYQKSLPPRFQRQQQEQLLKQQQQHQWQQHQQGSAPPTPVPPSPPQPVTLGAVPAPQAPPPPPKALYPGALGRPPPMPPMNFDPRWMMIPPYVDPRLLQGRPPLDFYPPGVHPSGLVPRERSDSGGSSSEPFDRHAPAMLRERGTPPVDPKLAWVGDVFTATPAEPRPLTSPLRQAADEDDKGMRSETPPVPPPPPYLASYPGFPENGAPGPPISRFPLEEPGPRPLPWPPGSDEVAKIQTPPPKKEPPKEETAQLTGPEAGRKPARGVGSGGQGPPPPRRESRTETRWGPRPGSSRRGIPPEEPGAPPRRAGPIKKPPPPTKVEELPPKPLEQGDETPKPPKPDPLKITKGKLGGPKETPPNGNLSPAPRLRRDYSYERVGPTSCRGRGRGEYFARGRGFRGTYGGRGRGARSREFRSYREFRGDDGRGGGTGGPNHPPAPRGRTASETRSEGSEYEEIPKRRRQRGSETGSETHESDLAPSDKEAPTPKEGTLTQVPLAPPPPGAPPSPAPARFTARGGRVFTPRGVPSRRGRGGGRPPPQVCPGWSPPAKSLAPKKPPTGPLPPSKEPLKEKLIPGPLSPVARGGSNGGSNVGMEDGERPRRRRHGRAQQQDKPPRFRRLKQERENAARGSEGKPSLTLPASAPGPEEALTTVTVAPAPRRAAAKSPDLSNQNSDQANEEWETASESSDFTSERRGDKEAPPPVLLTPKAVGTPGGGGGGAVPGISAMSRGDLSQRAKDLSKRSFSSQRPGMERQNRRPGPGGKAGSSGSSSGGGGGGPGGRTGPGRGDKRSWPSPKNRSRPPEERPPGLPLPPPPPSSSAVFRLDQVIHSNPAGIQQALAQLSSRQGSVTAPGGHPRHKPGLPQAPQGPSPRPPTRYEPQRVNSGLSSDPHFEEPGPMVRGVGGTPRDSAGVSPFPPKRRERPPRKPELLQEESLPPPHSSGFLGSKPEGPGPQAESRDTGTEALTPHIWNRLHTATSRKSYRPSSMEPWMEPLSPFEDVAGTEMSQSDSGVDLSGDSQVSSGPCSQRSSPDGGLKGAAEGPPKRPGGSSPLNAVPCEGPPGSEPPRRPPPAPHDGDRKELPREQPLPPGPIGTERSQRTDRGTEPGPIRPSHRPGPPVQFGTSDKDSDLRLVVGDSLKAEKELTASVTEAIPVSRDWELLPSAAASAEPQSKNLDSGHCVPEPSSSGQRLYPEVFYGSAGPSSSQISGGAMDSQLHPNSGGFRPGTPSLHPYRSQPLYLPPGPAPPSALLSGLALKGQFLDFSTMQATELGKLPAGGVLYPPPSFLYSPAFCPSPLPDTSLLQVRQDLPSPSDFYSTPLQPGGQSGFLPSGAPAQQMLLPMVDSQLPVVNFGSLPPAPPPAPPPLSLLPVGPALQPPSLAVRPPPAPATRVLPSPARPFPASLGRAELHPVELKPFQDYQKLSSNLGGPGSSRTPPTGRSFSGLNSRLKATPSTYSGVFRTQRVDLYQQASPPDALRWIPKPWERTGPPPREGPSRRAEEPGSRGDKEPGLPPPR
# Chain of UniProt P07737 (P07737 whole entry, looked up): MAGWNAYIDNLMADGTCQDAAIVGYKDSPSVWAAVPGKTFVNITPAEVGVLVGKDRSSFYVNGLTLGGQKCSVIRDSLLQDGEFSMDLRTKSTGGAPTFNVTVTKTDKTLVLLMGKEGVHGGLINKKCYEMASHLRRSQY
# Chain of UniProt Q9NR22 (Q9NR22 whole entry, looked up): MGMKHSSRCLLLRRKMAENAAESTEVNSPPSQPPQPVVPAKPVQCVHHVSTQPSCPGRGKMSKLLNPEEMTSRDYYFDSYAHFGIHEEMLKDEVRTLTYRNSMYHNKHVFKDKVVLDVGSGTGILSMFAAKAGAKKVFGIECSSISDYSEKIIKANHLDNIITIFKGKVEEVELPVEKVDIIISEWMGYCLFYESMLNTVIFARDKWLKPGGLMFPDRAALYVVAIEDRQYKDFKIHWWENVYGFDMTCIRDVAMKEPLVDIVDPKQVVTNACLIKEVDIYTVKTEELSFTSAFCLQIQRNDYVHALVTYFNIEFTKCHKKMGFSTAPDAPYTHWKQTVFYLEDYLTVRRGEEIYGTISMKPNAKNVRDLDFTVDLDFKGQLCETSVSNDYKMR
Target,log2 fold change (erlotinib),log2 fold change [1],log2 fold change [2],log2 fold change [3],log2 fold change [4],log2 fold change [5],log2 fold change [6],log2 fold change [7],log2 fold change [8],log2 fold change (IRAK-1-4 Inhibitor I)
PI4KB (UniProt Q9UBF8),0.017,-0.108,-0.011,0.038,0.173,0.011,0.193,0.01,-0.065,-0.003
PRKCB isoform 2 (UniProt P05771),0.053,-0.191,0.07,-0.043,-0.004,-0.064,-0.12,-0.149,0.019,-0.02
PDE2A (UniProt O00408),-0.015,0.082,0.12,-0.337,-0.055,0.249,-0.257,0.001,-0.027,0.18
PPT2 isoform 3 (UniProt Q9UMR5),0.038,-0.113,0.001,0.014,-0.012,-0.057,0.042,0.01,0.043,0.122
POLB (UniProt P06746),0.012,0.009,0.075,0.069,-0.022,0.019,-0.061,-0.019,0.026,-0.062
PDAP1 (UniProt Q13442),-0.01,-0.022,0.02,-0.005,0.001,-0.007,0.023,0.016,-0.012,0.026
PFN1 (UniProt P07737),-0.022,-0.017,0.01,0.019,-0.007,-0.006,0.015,-0.002,0.01,-0.007
PTGES2 (UniProt Q9H7Z7),0.008,0.056,-0.133,0.066,-0.054,0.174,0.162,0.028,-0.023,0.161
PRRC2A (UniProt P48634),-0.026,-0.018,0.073,-0.002,0.006,-0.09,0.014,0.01,0.006,0.026
PRKACA (UniProt P17612),-0.033,-0.056,0.049,0.016,-0.015,-0.015,0.034,0.234,0.34,0.015
PRIMPOL (UniProt Q96LW4),-0.063,0.007,-0.02,-0.025,0.076,-0.013,0.019,0.009,-0.046,0.059
PRKCA (UniProt P17252),0.031,-0.086,-0.019,0.108,0,0.044,-0.088,-0.037,0.044,0.005
PIGO (UniProt Q8TEQ8),0.179,-0.423,-0.266,0.242,0.132,0.001,-0.285,-0.001,0.117,0.114
PRMT8 (UniProt Q9NR22),0.01,-0.003,0.009,-0.046,-0.015,0.024,-0.031,-0.012,0.013,0.024
PTPN1 (UniProt P18031),-0.007,0.065,-0.015,0.025,-0.011,-0.005,-0.019,0.027,-0.017,0.024
PRMT7 (UniProt Q9NVM4),-0.042,0.004,0.024,0.038,0.008,-0.023,-0.083,-0.033,-0.031,-0.008
PPP1R12B isoform 6 (UniProt O60237),-0.081,0.025,-0.103,-0.08,0.057,-0.053,-0.07,-0.123,0.037,0.153
PRKCSH (UniProt P14314),-0.027,0.013,0.01,-0.012,-0.012,0.023,0.07,0.027,-0.027,0.005
PRKD2 isoform 3 (UniProt Q9BZL6),0.085,-0.047,0.031,-0.112,0.028,0.014,-0.037,-0.175,-0.009,0.021
PDCD6IP isoform 2 (UniProt Q8WUM4),0.027,0.046,0.009,0.01,-0.02,0.007,-0.007,0.002,0.007,-0.002
PCF11 (UniProt O94913),0.031,-0.063,0.014,0.008,-0.044,-0.025,-0.028,0.005,0.005,-0.017
PLK1 (UniProt P53350),0.006,-0.032,-0.013,0.077,-0.092,0,-0.147,-0.069,0.143,-0.141
PHKA2 (UniProt P46019),0.048,-0.051,0.032,0.052,0.044,-0.058,0.012,0.027,0.033,0.03
PIK3C3 (UniProt Q8NEB9),0.014,-0.059,0.004,0.017,0.025,0.009,0.053,-0.084,0.015,0.081
PTPN7 isoform 3 (UniProt P35236),0.032,-0.002,-0.028,-0.06,-0.026,-0.008,-0.03,0.009,0.045,0.021
PGPEP1 (UniProt Q9NXJ5),-0.003,0.102,-0.053,-0.046,0.013,0.014,-0.018,-0.059,0.001,-0.003
PPIE (UniProt Q9UNP9),0.005,-0.022,0.064,0.031,-0.008,0.001,-0.002,-0.025,0.025,-0.019
PLIN2 (UniProt Q99541),0.013,0.024,-0.093,0.004,0.028,-0.015,-0.045,0.021,-0.042,0
PDPK1 (UniProt O15530),-0.066,-0.007,-0.081,-0.047,-0.055,0.005,0.298,0.552 (active),0.019,0.018
